From PubChem BioAssay AID1578 (Sanford-Burnham Center for Chemical Genomics, 2009)
About 3,000 (1%) of roughly 290,000 compounds were called active. No stated cut-off is given here; in the data, active means inhibition mostly above about 36% (no sharp cut-off); inactive means mostly below about 34%. The full list was thinned out, with actives kept by preference.

Assay: inhibition of NOD1-driven NF-kB reporter – cell-based, luminescence, uHTS, primary screen (AID 1578);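 further: HEK-293T reporter cells stimulated with the NOD1 agonist gamma-tri-DAP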
Conditions: NOD1-driven NF-kB luciferase reporter cells, at 4 µM, active compounds read high

inhibition, active:
CC(C)c1nc(NCCO)c(C#N)c2c1CCCC2 81%, CCN1C=CC(=C2C(=O)c3ccccc3C2=O)C=C1 90.4%, Cc1cccc2nc(CSc3nc4[nH]ncc4c(=O)n3-c3cccc(Cl)c3)cc(=O)n12 75.3%, COCCNC(=O)/C(C#N)=C/C=C/c1ccccc1[N+](=O)[O-] 76.2%, CNC(=O)Cc1csc2ccc(C)cc12 41.4%, O=C(Nn1cc(C(=O)Nc2ccccc2F)c2ccccc2c1=O)c1cnccn1 47.1%, CC(C)[C@H](NC(=O)N1CCn2c1nc1ccccc12)C(=O)N[C@H](C(=O)O)c1ccccc1 68.4%, O=C(Nc1ccc(Br)c(C(F)(F)F)c1)c1ccc(C(F)(F)F)cc1 41.9%, Cc1cc(C)c2c(N)c(C(=O)c3ccc(Br)cc3)oc2n1 68.7%, COc1ccc2c(c1OC)C(=O)OC2 33.6%, COC(=O)Cc1ccc(NC(=O)c2ccc(C(C)(C)C)cc2)cc1 88.2%, CCN(CC(=O)NC(C)(C)C)C(=O)COc1c(Cl)cc(Cl)c2ccc(C)nc12 49.3%

inhibition, inactive:
O=C(CSc1cccc2cccnc12)N/N=C/c1cccc(O)c1 -22%, c1ccc(-c2cnc(-c3cccnc3)o2)cc1 -16.8%, O=C(O)CCc1ccc(-c2ccc(Br)cc2)n1Cc1ccco1 -8.6%, CCCOc1ccc(N2C(=O)CC(N(Cc3ccco3)C(=O)CC)C2=O)cc1 (stereo unspecified) -3.4%, CCN(C(=O)COC(=O)c1cccnc1Nc1ccccc1F)C1CCS(=O)(=O)C1 (stereo unspecified) -22.9%, CCCOC1CCCN(C(=O)CCCn2nnnc2CN2CCOCC2)C1 (stereo unspecified) 10.3%, Cc1ccc(OCC(O)CN2C(=O)NC(C)(C)C2=O)c(C)c1 (stereo unspecified) -16.8%, Cc1csc(CN(C)C(=O)CC2C(=O)NCCN2Cc2ccc(F)cc2Cl)n1 (stereo unspecified) -11.4%, COc1ccc(/C=C2\CCC/C(=C\c3ccc(OC)c(OC)c3OC)C2=O)c(OC)c1OC -1%, O=c1c2c([nH]c3ccccc13)C(=C1CCCC1)CC2 2.8%, COc1cccc(/C=N/Nc2nc(N3CCCC3)nc(N3CCCC3)n2)c1O 29.2%, Cc1ccc(S(=O)(=O)NC(=NC2CCCCC2)c2ccc(F)cc2)cc1 -31.6%, NC(=O)c1cc2cc(Cl)ccc2oc1=Nc1cccc(C(F)(F)F)c1 -9.4%, CCOc1ccc(OCC)c(NC(=O)CN2CCN(c3cccc(C)c3)C(C)C2)c1 (stereo unspecified) 29.9%, CC(C)[C@H](NC(=O)[C@@H]1Cc2ccccc2CN1)C(=O)NC1CCCCC1 -12.1%, Cc1cc(NC(=O)OC2CCCCC2)ccc1[N+](=O)[O-] -54.1%, O=C(COc1ccccc1)Nc1ccccc1NS(=O)(=O)c1cccs1 15.4%, COc1ccc2nc(C)c(C(N)=O)cc2c1 5.9%, S=C(Nc1ccccc1)N1CCN(c2ccccn2)CC1 -29.8%, Cc1noc(C)c1S(=O)(=O)N1CCCC(C(=O)NCCc2ccccc2)C1 (stereo unspecified) -28.4%, Cc1ccc(NS(=O)(=O)c2ccc(-c3cnc(C4CC4)o3)cc2)cc1 37.3%, COCCNC(=O)COc1ccc(Oc2ccccc2)cc1 -26.6%, CC1=NN2C(=N)/C(=C\c3ccc(SCc4ccccc4)o3)C(=O)N=C2S1 9.5%, CC1CCC(NC(=O)COc2ccccc2C(N)=O)CC1 (stereo unspecified) -22%, O=C(CCS(=O)(=O)c1ccccc1)Nc1ccccc1N1CCOCC1 -9%, Cc1cc(C)c(NC(=O)c2ccc3c(c2)C(=O)N(Cc2cccnc2)C3=O)c(C)c1 -0.6%, Cc1ccc(C(C(=O)NC2CCCCC2)N(Cc2ccccc2)C(=O)Cc2c[nH]c3ccccc23)o1 (stereo unspecified) -26.2%, COC(=O)Cc1[nH]n(-c2nc3ccccc3s2)c(=O)c1C(C)=Nc1ccc(Cl)cc1 1%, CC1=NN(c2ccccc2)C(=O)C1=C(C)C -15.5%, CCOC(=O)CCCCCN(Cc1ccccc1)S(=O)(=O)c1ccc([N+](=O)[O-])cc1 -22.1%, COCCn1c(SCC(=O)NCC2CCCO2)nc2c(c1=O)SCC2 (stereo unspecified) -12.5%, O=C(O)Cn1cc(C(=O)C2CC2)c2ccccc21 -13.5%, CCOC(=O)N1CCN(CC(=O)Nc2ccc(F)c(F)c2)CC1 10.6%, O=C(CNS(=O)(=O)c1ccc(Br)cc1)Nc1ccc2c(c1)OCCO2 -27.7%, COc1ccc(S(=O)(=O)Cc2ccc(C(=O)NCc3ccc(C)cc3)o2)cc1 -23.8%, COc1ccc(Br)cc1C(=O)NC(=S)Nc1ccc2[nH]c(=O)[nH]c2c1 -35.1%, COc1ccccc1NS(=O)(=O)c1cc(NC(=O)c2cc3ccccc3oc2=O)ccc1C 42.3%, Cc1ccc(OCCNC(=O)c2ccc3c(c2)OCO3)cc1 -63.7%, CCCOc1ccc(C(=O)CCN2CCCCC2)cc1 35.7%, Nc1ccc(S(=O)(=O)Nc2nc3ccccc3o2)cc1 -21.3%, CC(C)(C)NC(=O)CSc1nc2[nH]ncc2c(=O)[nH]1 -22.7%, c1ccc(SCc2cn(C[C@H]3CC[C@@H]([C@@H]4CC[C@H](Cn5cc(CSc6ccccc6)nn5)O4)O3)nn2)cc1 22.8%, Cc1nc(SCC(=O)N2CCCCC2)c2c(C)c(C)sc2n1 -15.5%, COc1ccc(OCc2ccc(C(=O)O)cc2)cc1 -70.3%, Cc1cc(=O)[nH]c(N=N/C(=N/Nc2ccccc2C)c2ccccc2)n1 45.2%, Cc1ccccc1N1CCN(C2CCCN(C(=O)c3noc4c3CCCC4)C2)CC1 (stereo unspecified) 6.2%, COc1cc(/C=C(/C#N)c2nc(-c3cc4ccccc4oc3=O)cs2)cc([N+](=O)[O-])c1O 6.6%, Cc1ccc(S(=O)(=O)c2cc3c(=O)n4ccccc4nc3n(C)c2=N)cc1C -7.1%, COc1ccc(C(=O)Nn2c(SCC(=O)NC3CCCC3)nc3ccccc3c2=O)cc1 12.9%, COc1ccc(S(=O)(=O)NCc2ccncc2)cc1OC 24.7%, O=C(O)c1ccc(S(=O)(=O)NCC2CCCCC2)cc1 -9.7%, NC(=O)COc1ccc(/C=N\NC(=O)c2ccc(-c3ccccc3)cc2)cc1 2.5%, Cc1cc(=O)n(C)c2ccc(S(=O)(=O)N3CCOCC3)cc12 -9%, Cc1nc(CN(C)C(=O)c2cc(COc3c(F)cccc3F)on2)cs1 -40.5%, O=C(CC1COc2ccccc2O1)Nc1ccccn1 (stereo unspecified) -29.1%, C=CCN(CC=C)C(=O)c1ccc(OC2CCN(S(=O)(=O)N(C)C)CC2)cc1 -27.3%, Cc1ccc(OCC(=O)Nc2ccc(N3CCN(C(=O)c4ccco4)CC3)cc2)cc1C -9.9%, CCN(CC(=O)Nc1ccccc1Br)C1CCCCC1 -38.4%, C[C@@H](O)C1NC(=O)[C@H](CCCCN)NC(=O)c2cc([N+](=O)[O-])cc(I)c2NCCC[C@@H](C(N)=O)NC1=O (stereo partly specified) -16%, CCOc1ccc(-c2[nH]ncc2Oc2cccc(OC)c2)c(O)c1 10.8%, COCCn1c(SCC(=O)Nc2ccc(S(N)(=O)=O)cc2)nc2ccccc21 -3.5%, COc1ccc(C(=O)Nn2c(SCC(=O)c3ccccc3)nc3ccccc3c2=O)cc1 43.6%, O=c1c(Cc2ccc(F)cc2)c(O)ccn1C1CCCCC1 -17.4%, N#Cc1cc2c(nc1SCc1cccnc1)CCCC2 -35.1%, Cc1c(C)c2ccc(OCC(=O)Nc3cccnc3)cc2oc1=O -45.6%, CCCCCCCCCCCC(=O)NC(C(=O)OCC)C(O)c1cccc([N+](=O)[O-])c1 (stereo unspecified) 34.1%, CCOC(=O)CC(NC(=O)c1ccco1)c1ccccc1Cl (stereo unspecified) -14.8%, CC(C)(C)N=Cc1c(O)ccc2oc3c(c12)CCCC3 -1.4%, O=C(/C=C/c1ccccc1)NCCc1ccc2c(c1)OCCO2 -27.8%, COc1ccc(-n2c(-c3ccc(Cl)cc3)c[n+]3c2CCc2ccccc2-3)cc1 20.5%, CC(=O)c1cccc(Nc2ccc(-c3ccccc3F)nn2)c1 -57.9%, NNC(=O)c1csc(COc2cc(Cl)cc(Cl)c2)n1 -9.6%, COc1cccc(NC(=O)C2CCN(S(=O)(=O)c3ccc4c(c3)CC(C)N4C(C)=O)CC2)c1 (stereo unspecified) -22.9%, COCCCNC(=O)Cn1c(=O)n(Cc2ccc(F)cc2)c(=O)c2sccc21 -8.2%, COc1ccc(CCNC(=O)C2CC(=O)N(C3CCCCCCC3)C2)cc1OC (stereo unspecified) -23.8%, CCn1nc(C)c(NC(=O)/C=C/c2cnn(C)c2C)c1C 11%, COc1cc(NC(C)=O)ccc1-c1cc2ccccc2oc1=O 34.7%, Cc1cc2nc(-c3ccc(SCC(=O)NC(C)C)nc3)[nH]c2cc1C 23.9%, Brc1ccc(-c2ccc(/C=N/Nc3nncc(-c4ccccc4)n3)o2)cc1 -106%, CCOc1ccc(-c2nc(CSCC(=O)N3CCN(C(=O)c4ccco4)CC3)c(C)o2)cc1 -28.8%, COc1ccc(Cn2cc3c(-c4ccc(F)cc4)nnc-3c3cc(OC)c(OC)cc32)cc1 10.1%, Clc1ccc(OCc2nn[nH]n2)cc1 4.7%, CCOC(=O)C(CCc1nnc(N)s1)C(=O)OCC -16.9%, CN(c1cccc(Cl)c1)S(=O)(=O)c1cccc(C(=O)Nc2nc3ccccc3[nH]2)c1 53%, CSc1nc2ccc(NC(=O)c3ccco3)cc2s1 -41.5%, Cc1ccnc(NC(=O)Nc2cccc(F)c2)n1 -65.5%, CCOC(=O)C1CCN(Cc2cc(C(C)C)c(O)c(C(C)C)c2)CC1 -13.9%, COC(=O)c1cc(C)sc1NC(=O)CCCC(=O)O -19.8%, O=C(Nc1sc2c(c1C(=O)O)CCCC2)c1cccs1 43.6%
